Measured values as given in the supplement of paper PMC6555819.

Key:
Assay in all cases: PBM binding z-score (relative to random genomic background probes); higher = stronger binding; sequences stand for … in GC…GCGATTGACAGCGTAGAATGAAGG
[1] = system: FXR:RXRa (NR concentration 270 nM, RXRa partner concentration 90 nM)
Summary of the method: (§1)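 Regression normalization was applied to scanned fluorescence from custom Agilent 4×180K protein-binding microarrays. Before scanning, arrays were incubated 1 h with ligand-free nuclear receptor dimers, and binding was detected with antibodies against each partner (one per run). Binding z-scores use the random background probes as reference.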

[2] = system: LXRa:RXRa (NR concentration 270 nM, RXRa partner concentration 90 nM)
Summary of the method: as §1

[3] = system: LXRa homodimer (NR concentration 270 nM)
Summary of the method: as §1

[4] = system: LXRb:RXRa (NR concentration 270 nM, RXRa partner concentration 90 nM)
Summary of the method: as §1

[5] = system: LXRb homodimer (NR concentration 270 nM)
Summary of the method: as §1

[6] = system: PPARa:RXRa (NR concentration 270 nM, RXRa partner concentration 90 nM)
Summary of the method: as §1

[7] = system: PPARg:RXRa (NR concentration 180 nM, RXRa partner concentration 90 nM)
Summary of the method: as §1

[8] = system: PPARg:RXRa 270nM:90nM, anti-RXR (NR concentration 270 nM, RXRa partner concentration 90 nM)
Summary of the method: as §1

[9] = system: PPARg:RXRa 30nM:10nM, anti-RXR (NR concentration 30 nM, RXRa partner concentration 10 nM)
Summary of the method: as §1

[10] = system: PPARg:RXRa 90nM:30nM, anti-RXR (NR concentration 90 nM, RXRa partner concentration 30 nM)
Summary of the method: as §1

| Sequence | PBM binding z-score [1] | PBM binding z-score [2] | PBM binding z-score [3] | PBM binding z-score [4] | PBM binding z-score [5] | PBM binding z-score [6] | PBM binding z-score [7] | PBM binding z-score [8] | PBM binding z-score [9] | PBM binding z-score [10] |
| --- | --- | --- | --- | --- | --- | --- | --- | --- | --- | --- |
| CAGCCTAGGTCAGGGCCAGTTTAGGAGGAACGTT | 2.04 | 1.26 | -0.426 | 0.837 | -1.02 | 2.13 | 0.55 | 0.962 | -0.489 | 0.124 |
| CCGACTGGGGCATAAGGTTACCATGAGCCAGCCC | 0.192 | 1.36 | -0.247 | 0.153 | -1.3 | 1.9 | 2.48 | 3.24 | 1.36 | 2.8 |
| ATCTCTAGGTAACAAGCTCAGTGAAAGAGAGGAC | 0.331 | 0.45 | -0.0616 | -0.105 | 0.556 | 0.394 | 0.682 | 0.77 | 0.327 | 0.644 |
| TCTCGGAGGACACGAAGCTCAGAGCTTTCCAGAG | 0.39 | -0.167 | -0.771 | -0.53 | -1.25 | -0.0868 | -0.122 | 0.617 | 1.74 | 1.27 |
| ATACCAAAGTGATCGTGAGGTCGTTGATACTAAC | 1.23 | 0.707 | 0.848 | 0.923 | -0.182 | 0.935 | 0.235 | 0.258 | 0.0966 | -0.173 |
| TCCTATAGGTAAAGGTGAAAGTCGAACGATATGA | 1.05 | 1.25 | -0.0559 | 1.25 | -0.199 | 3.07 | 2.77 | 3.93 | 3.81 | 3.96 |
| TCTTGTAGATCAAGCAGGTTAGGAAAGCCTGAGT | -0.176 | 0.11 | -0.571 | -0.145 | -0.701 | 0.251 | -0.615 | 1 | 2.29 | 1.62 |
| GCTGATAGGTCAACTGATGGTCAGCTAAAGCTCG | 5.47 | 4.76 | 0.669 | 3.53 | 0.283 | 4.84 | 3.41 | 4.06 | 1.34 | 2.96 |
| ATCTCTAGGTAAAAGTTCAGTGAATCCCGAGGAT | 0.943 | 1.4 | 1.16 | 1.12 | 0.841 | 4.11 | 8.09 | 7.52 | 8.83 | 8.39 |
| ACTAGCAGGCCAAGTTTGGGTAACTCAAACAAAG | -0.442 | -0.634 | -0.575 | -0.304 | -0.8 | -0.339 | -0.414 | -0.541 | -0.687 | -0.687 |
| TCACACAGGTGAAGGTAACTCAGGTACGCAGTCG | 0.851 | 2.02 | -0.228 | 1 | -0.466 | 1.32 | 1.14 | 1.81 | 2.94 | 2.66 |
| CCTTACGGGTCATGAGGTTATAGCACGACGAGCG | 7.04 | 4.93 | 0.379 | 3.84 | 0.286 | 5.85 | 5.69 | 5.69 | 2.37 | 4.58 |
| CCTGCTAGGTCAATGGTCGGCTAAAGCAGCTCGC | 2.91 | 2.29 | 0.0582 | 1.14 | -0.355 | 2.95 | 3.48 | 4.34 | 1.27 | 3.38 |
| CGGCCAAGGTCAAGGTCAGTGAAAGAGACTCGAA | 7.61 | 5.58 | 0.407 | 4.63 | 0.323 | 6.12 | 6.44 | 6.23 | 2.33 | 4.85 |
| AGTCAAAGTTCATTTAGGTAACGTAAGATATGCT | 6.47 | 6.25 | 6.58 | 4.2 | 3.14 | 4.58 |  | 6.05 | 2.98 | 5.09 |
| AGTCAAAGTCCAGGACGAGGTAACGTAAAGCACG | -0.263 | -0.424 | -0.518 | -0.388 | -0.767 | 0.01 | 0.733 | -0.294 | -0.119 | -0.153 |
| CCTTACGGGTTACTGACAGGTTATAGCATTTGGA | 0.701 | 2.51 | 0.282 | 1.34 | -0.567 | 1.78 | 0.373 | 1.24 | 0.114 | 0.535 |
